In ChEMBL document CHEMBL3988442, “University of Dundee, Small-Polar-MMV Screening Library” (2021):
For part of these data: Results with a measured potency or affinity are listed apart.

Experiments:
Parameters in all cases: scale not given: direction of the effect not stated beside the values
[1] = biological target: Protein translocase subunit SecA (Escherichia coli (strain K12)) (UniProt P10408); test: Assay to Identify E. coli SecA ATPase Inhibitors; format: functional; conditions: 30 µM
[2] = biological target: T1, Ubiquitin-activating enzyme e1, putative (Leishmania donovani (strain BPK282A1)) (UniProt E9BSI1); test: Leishmania donovani Ubiquitin Activating Enzyme (LdE1); format: functional; conditions: 30 µM
T1 sequence (whole entry): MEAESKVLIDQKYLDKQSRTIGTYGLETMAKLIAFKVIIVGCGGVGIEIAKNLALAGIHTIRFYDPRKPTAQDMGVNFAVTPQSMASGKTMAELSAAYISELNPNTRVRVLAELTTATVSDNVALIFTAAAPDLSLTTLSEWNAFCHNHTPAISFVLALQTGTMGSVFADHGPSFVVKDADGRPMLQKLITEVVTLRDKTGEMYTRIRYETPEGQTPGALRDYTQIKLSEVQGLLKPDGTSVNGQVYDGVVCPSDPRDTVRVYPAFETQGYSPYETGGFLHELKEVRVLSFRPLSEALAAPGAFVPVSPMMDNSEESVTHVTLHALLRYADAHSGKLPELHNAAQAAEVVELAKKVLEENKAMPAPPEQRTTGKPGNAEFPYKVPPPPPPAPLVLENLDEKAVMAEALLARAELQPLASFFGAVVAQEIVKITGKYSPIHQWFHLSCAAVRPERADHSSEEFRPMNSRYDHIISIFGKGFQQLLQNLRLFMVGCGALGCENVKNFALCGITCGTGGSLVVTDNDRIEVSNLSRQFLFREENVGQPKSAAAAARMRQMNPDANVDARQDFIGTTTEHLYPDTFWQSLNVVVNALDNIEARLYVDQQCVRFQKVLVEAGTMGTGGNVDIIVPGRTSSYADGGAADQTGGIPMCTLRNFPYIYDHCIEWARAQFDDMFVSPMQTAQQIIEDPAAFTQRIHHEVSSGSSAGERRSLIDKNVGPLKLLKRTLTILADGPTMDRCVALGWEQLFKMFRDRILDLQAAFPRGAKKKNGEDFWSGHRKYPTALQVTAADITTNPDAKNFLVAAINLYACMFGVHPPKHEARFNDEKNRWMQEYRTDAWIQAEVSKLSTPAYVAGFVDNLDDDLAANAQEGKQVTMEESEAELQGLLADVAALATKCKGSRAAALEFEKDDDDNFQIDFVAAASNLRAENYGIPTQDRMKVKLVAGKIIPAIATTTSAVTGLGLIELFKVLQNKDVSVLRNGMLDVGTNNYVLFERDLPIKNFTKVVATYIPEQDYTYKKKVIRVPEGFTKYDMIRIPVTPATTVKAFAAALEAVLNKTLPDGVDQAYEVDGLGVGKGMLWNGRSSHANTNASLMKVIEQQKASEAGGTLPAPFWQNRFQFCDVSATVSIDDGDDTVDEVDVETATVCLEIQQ

[3] = biological target: Sialic acid-binding Ig-like lectin 9 (Homo sapiens) (UniProt Q9Y336); test: Hs-Siglec9 ALPHAscreen SOP 20170721; conditions: 10 µM
Sialic acid-binding Ig-like lectin 9 (Homo sapiens), sequence (Q9Y336 whole entry): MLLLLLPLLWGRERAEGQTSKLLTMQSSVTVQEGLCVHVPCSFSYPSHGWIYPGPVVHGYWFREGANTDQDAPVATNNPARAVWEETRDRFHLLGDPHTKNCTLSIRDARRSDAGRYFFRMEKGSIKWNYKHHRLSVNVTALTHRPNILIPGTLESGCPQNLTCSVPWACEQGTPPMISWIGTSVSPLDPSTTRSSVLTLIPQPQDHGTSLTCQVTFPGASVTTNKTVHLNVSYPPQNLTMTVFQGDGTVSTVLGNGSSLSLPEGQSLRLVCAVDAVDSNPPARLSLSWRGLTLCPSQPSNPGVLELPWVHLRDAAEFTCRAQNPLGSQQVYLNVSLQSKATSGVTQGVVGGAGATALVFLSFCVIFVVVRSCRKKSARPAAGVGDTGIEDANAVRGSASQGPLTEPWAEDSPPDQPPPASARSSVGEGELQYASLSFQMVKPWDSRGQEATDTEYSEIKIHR

Trypanosoma cruzi = test: Trypanosoma cruzi phosphomannomutase and mannose-1-phosphate guanylyltransferase assay; format: functional; conditions: 10 µM
[4] = biological target: T2, Arginase-2, mitochondrial (Homo sapiens) (UniProt P78540); test: in vitro enzyme assay to detect the production of urea directly proportional to the activity of Arginase II; format: functional; conditions: 33.3 µM; further: in the data most compounds retested in dose-response had high values
T2 sequence (whole entry): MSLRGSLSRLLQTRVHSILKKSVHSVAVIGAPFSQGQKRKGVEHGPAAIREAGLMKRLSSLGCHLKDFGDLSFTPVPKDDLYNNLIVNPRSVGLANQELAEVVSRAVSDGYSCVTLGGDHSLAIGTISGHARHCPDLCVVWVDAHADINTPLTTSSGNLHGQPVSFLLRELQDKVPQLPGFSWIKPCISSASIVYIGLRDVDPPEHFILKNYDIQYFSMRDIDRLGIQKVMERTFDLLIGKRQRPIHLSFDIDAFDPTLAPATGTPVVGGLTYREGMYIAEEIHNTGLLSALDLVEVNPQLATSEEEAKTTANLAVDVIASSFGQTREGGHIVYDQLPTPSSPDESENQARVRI

[5] = biological target: T3, Proteasome subunit beta (Trypanosoma cruzi) (UniProt O96673); test: Trypanosoma cruzi proteasome chymotrypsin-like activity (TcProtChymo) assay.; further: in the data most compounds retested in dose-response had high values; format: functional; conditions: 9.37 µM
T3 sequence (whole entry): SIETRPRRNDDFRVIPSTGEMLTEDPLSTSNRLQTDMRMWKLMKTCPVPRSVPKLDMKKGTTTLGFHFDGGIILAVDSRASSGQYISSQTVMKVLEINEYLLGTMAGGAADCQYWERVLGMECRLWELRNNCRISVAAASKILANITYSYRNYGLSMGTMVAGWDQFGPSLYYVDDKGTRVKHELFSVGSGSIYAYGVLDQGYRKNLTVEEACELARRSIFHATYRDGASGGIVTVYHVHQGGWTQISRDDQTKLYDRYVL

Homo sapiens = species: Homo sapiens; test: To identify inhibition of the IFN signalling (Jak-Stat) pathway via expression of an eGFP reporter gene under the control of an IFN-stimulated response element (ISRE) containing MxA promoter.; format: functional; conditions: 30 µM
[6] = biological target: T4, Tyrosyl-tRNA synthetase, putative (Trypanosoma cruzi (strain CL Brener)) (UniProt Q4DSP6); test: Trypanosoma cruzi tyrosyl tRNA synthetase (TcYRS) _High Tyrosine SOP; format: functional; conditions: 30 µM; further: in the data most compounds retested in dose-response had high values
T4 sequence (whole entry): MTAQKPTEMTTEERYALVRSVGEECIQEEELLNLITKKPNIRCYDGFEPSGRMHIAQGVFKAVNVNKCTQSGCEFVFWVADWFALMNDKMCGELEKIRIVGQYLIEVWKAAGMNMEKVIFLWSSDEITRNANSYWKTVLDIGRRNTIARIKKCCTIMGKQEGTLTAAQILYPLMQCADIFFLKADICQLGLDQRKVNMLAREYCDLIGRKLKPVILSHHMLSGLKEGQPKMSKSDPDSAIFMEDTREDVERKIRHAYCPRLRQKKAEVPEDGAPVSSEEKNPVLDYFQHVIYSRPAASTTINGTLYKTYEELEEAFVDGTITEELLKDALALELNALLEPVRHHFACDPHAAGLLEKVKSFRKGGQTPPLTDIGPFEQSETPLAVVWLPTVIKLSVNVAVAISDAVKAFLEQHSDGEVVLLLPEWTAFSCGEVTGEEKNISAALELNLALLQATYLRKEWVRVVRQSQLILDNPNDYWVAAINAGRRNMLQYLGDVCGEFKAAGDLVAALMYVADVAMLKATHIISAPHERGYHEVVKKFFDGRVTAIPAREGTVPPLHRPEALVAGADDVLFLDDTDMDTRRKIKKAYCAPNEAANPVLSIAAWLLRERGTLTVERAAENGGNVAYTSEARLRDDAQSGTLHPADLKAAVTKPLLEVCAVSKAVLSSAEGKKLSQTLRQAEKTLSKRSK

[7] = biological target: T4, Tyrosyl-tRNA synthetase, putative (Trypanosoma cruzi (strain CL Brener)); test: Trypanosoma cruzi tyrosyl tRNA synthetase (TcYRS) SOP; format: functional; conditions: 30 µM
[8] = biological target: Chromo domain-containing protein 1 (Saccharomyces cerevisiae (strain ATCC 204508 / S288c) (Baker's yeast)) (UniProt P32657); test: ScCHD-1 Enzyme Inhibition Assay; format: functional; conditions: 30 µM; further: in the data most compounds retested in dose-response had high values
Chromo domain-containing protein 1 (Saccharomyces cerevisiae (strain ATCC 204508 / S288c) (Baker's yeast)), sequence (P32657 whole entry, the tested form may be a part): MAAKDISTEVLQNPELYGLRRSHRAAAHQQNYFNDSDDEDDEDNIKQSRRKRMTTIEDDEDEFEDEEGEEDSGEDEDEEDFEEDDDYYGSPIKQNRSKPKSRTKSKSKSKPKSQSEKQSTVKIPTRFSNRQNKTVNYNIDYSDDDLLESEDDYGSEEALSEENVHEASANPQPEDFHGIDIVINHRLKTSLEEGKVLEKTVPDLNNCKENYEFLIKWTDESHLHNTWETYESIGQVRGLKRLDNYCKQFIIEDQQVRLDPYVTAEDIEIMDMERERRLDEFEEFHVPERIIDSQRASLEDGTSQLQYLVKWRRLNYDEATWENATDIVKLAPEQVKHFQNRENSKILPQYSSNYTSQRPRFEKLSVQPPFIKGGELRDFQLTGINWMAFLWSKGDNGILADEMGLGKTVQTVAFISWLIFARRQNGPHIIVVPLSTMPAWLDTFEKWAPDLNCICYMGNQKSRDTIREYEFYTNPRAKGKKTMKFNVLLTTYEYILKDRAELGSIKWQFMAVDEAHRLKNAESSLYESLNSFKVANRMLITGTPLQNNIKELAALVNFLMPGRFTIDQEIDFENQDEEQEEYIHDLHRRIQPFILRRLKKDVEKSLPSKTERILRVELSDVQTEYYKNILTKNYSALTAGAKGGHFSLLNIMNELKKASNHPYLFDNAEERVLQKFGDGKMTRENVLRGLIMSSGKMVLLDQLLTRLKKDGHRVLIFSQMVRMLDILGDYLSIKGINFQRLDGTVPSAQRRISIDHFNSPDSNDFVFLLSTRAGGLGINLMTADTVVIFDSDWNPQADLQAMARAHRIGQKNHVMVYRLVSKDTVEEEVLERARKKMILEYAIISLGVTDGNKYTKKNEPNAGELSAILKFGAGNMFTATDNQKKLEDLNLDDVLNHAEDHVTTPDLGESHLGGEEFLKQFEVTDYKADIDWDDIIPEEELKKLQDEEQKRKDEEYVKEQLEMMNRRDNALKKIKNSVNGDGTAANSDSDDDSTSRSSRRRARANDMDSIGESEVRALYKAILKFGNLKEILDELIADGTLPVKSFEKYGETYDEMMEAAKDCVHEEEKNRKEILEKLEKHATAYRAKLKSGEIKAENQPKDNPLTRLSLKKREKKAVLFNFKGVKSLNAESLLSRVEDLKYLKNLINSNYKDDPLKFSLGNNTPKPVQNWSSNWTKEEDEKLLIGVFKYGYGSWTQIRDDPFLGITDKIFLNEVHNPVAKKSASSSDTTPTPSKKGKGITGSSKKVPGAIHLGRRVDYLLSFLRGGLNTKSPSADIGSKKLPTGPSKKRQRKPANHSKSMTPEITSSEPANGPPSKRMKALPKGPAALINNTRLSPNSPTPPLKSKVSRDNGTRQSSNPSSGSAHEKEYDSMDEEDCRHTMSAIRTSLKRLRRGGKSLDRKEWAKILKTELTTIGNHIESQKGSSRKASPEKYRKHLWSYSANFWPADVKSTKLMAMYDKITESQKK

Protein translocase subunit SecA (Escherichia coli (strain K12)), sequence (P10408 whole entry): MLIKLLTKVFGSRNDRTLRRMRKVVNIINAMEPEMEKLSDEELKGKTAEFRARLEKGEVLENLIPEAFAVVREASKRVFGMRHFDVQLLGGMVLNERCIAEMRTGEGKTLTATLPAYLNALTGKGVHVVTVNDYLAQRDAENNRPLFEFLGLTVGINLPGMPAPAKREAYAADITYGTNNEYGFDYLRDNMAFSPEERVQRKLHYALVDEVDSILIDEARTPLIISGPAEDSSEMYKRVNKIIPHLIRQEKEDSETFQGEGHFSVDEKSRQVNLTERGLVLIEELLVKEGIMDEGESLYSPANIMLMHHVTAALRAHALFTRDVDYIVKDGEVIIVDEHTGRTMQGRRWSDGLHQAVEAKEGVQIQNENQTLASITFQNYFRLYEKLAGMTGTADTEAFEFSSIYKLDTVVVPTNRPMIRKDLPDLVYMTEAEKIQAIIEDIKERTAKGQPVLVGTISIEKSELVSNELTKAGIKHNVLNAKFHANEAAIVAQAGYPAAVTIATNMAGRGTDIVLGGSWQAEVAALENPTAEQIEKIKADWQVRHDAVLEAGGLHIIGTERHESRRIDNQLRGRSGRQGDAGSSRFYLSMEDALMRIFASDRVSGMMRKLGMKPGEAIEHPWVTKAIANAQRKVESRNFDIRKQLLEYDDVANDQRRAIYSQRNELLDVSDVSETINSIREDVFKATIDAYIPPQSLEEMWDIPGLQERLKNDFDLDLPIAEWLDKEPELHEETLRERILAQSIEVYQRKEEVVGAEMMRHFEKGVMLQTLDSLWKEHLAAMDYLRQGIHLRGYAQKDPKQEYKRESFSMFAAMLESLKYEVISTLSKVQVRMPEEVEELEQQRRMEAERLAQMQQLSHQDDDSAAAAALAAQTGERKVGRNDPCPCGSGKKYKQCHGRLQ

Compound	Percent Effect [1] [%]	Percent Effect [2] [%]	Percent Effect [3] [%]	Percent Effect (Trypanosoma cruzi) [%]	Percent Effect [4] [%]	Percent Effect [5] [%]	Percent Effect (Homo sapiens) [%]	Percent Effect [6] [%]	Percent Effect [7] [%]	Percent Effect [8] [%]
CNc1ccc(CC2CCCN(C(=O)c3cncnc3C)C2)nn1 (stereo not given)	3.9	12	-5.1	-6.31	8.41	13	4.65	1.06	10	-22.6
O=C(c1ccccn1)N1Cc2nccn2CC(CN2CCOCC2)C1 (stereo not given)	-4.41	9.09	-2.41	-2.63	5.67	8.56	4.82	12.1	15.4	1.74
Cc1ccc(NC(=O)C2CSCN2C(=O)c2cnn(C)c2)c(C)c1 (stereo not given)	-6.12	5.13	11	3.29	-0.41	-1.28	0.716	4.31	18.1	-1.32
COCCN1CCN(Cc2ccc(F)c(C)c2)[C@H]2CS(=O)(=O)C[C@H]21	-6.45	10.8	28.9	12.3	10.8	5.48	-1.07	7.98	17.1	-4.27
CCCc1n[nH]cc1C(=O)N1CCC(c2nccn2CCOC)CC1	-7.31	16.2	21.9	8.44	20.6	7.19	11	5.85	12.2	20.9
Cc1noc(C)c1CC(=O)OCC(=O)N1CCc2sccc2C1	-3.42	18.7	0.304	0.201	-3.99	14.3	12.1	6.84	23.1	-8.07
CCCC(=O)N1CCC2(CC1)CC(NC(C)=O)c1ccccc1O2 (stereo not given)	0.455	1.3	-0.437	-4.69	7.31	-0.0858	6.03	-1.93	-5	-2.27
Cc1cc(OCC(=O)N2CCCC(c3noc(C)n3)C2)no1 (stereo not given)	2.24	13.3	-8.66	-4.62	4.88	19.8	17.5	-0.526	2.56	-9.02
Fc1cnc(N2CCOCC3(CCCN(c4nncs4)C3)C2)nc1 (stereo not given)	-8.43	6.49	-1.88	-2.63	-5.26	10.5	-23.8	1.58	7.69	0.128
Cc1noc(C)c1CN(C)C(=O)NC1CCN(c2ncccn2)CC1	-4.16	10.3	-17.2	11.7	-0.82	9.64	13.1	5.26	20.5	-9.27
Cc1ccc(F)cc1S(=O)(=O)NCc1cccnc1N(C)C	2.25	20.8	-2.76	-0.373	-5.53	14.7	26.1	7.84	21.2	-8.95
CN1CCC(c2ncc3c(n2)CCN(C(=O)CC2C=CCC2)C3)CC1 (stereo not given)	1.34	14.7	-4.21	-1.58	3.1	9.03	7.04	12.7	22.5	-23.1
